Experimental data as given in PubChem BioAssay.
A number with no mark means an inactive call. This is one part of the list. Calls of active or inactive are those of the source.

Columns and labels:
[1] = biological target: Inward rectifier potassium channel 2 (Mus musculus) (UniProt P35561); test: inhibition of Kir2.1 inward rectifier potassium flux – cell-based, FluxOR thallium flux, duplicate, confirmation (AID 2032;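 active = Primary-screen hit whose thallium flux fell at least 3 control SD below untreated wells in both duplicates, with normal baseline fluorescence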); conditions: Kir2.1-expressing cells, FluxOR thallium flux fluorescence, at 10 µM; active compounds read low
Sequence of Inward rectifier potassium channel 2 (Mus musculus) (P35561 whole entry, looked up): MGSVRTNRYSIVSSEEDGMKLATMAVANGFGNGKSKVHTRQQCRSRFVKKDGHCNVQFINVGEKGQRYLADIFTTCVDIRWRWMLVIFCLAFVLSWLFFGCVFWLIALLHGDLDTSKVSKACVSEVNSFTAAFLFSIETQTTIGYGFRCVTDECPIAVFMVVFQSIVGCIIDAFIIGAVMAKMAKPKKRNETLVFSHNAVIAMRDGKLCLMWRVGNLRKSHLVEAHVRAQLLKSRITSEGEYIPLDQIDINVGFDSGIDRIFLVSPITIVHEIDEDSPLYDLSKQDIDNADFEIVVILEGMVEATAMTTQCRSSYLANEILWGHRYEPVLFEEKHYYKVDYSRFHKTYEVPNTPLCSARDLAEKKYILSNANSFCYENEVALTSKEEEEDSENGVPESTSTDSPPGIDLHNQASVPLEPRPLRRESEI

[2] = parental HEK293 cell activity, no Kir2.1 – FluxOR thallium flux, duplicate, single concentration, counter-screen for Kir2.1 inhibitor project, confirmation (AID 2105); conditions: parental HEK293 cells, FluxOR thallium flux fluorescence, at 10 µM; 0% = unstimulated blank wells;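 for FluxOR signal as % of negative control (100 = no effect): percent is based on the flux ratio of peak minus minimum fluorescence over baseline F0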
[3] = parental CHO-K1 cell activation, no KCNQ2 – FluxOR thallium flux, duplicate, counter-screen for KCNQ2 potentiator project, confirmation (AID 2282;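 active = signal rise of at least 3 SD above the untreated control mean, in both duplicate wells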;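 note: counter screen of KCNQ2 potentiator hits so any rise reflects channel-independent effects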); conditions: parental CHO-K1 cells, FluxOR thallium flux fluorescence; at 10 µM; active compounds read high; zero = vehicle mean+3SD, 100% = vehicle-minus-blank window
[4] = biological target: Potassium voltage-gated channel subfamily KQT member 1 (Homo sapiens) (UniProt P51787); test: KCNQ1 activation in stable CHO cells – cell-based, FluxOR thallium flux, selectivity assay for KCNQ2 potentiator project, confirmation (AID 2283;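 active = fluorescence ratio rise of at least 3 SD of vehicle wells above their mean, in both replicate wells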;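 note: 0% = vehicle mean plus 3 SD and 100% = vehicle minus unstimulated blank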); conditions: FluxOR thallium flux fluorescence, at 10 µM, active compounds read high, beyond 3SD, as % of vehicle-control signal
Sequence of Potassium voltage-gated channel subfamily KQT member 1 (Homo sapiens) (P51787 whole entry, looked up): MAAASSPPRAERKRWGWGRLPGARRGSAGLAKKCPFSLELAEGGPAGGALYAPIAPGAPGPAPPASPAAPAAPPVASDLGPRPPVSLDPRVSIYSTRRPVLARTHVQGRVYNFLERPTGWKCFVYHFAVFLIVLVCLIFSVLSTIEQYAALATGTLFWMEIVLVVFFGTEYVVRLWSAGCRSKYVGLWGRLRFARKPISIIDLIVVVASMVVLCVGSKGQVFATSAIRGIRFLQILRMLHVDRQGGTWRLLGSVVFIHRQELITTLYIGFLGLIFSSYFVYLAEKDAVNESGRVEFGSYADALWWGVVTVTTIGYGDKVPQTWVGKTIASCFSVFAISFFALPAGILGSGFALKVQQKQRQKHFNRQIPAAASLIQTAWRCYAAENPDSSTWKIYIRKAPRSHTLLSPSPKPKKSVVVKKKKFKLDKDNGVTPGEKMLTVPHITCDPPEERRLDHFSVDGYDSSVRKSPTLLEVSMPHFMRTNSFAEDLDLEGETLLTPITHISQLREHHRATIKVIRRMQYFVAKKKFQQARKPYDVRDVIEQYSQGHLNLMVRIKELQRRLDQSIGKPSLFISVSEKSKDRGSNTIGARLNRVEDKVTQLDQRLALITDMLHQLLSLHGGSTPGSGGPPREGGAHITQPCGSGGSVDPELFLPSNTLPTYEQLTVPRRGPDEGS

[5] = biological target: Potassium voltage-gated channel subfamily KQT member 2 (Rattus norvegicus) (UniProt O88943); test: KCNQ2 potassium channel activity enhancers – cell-based, CHO, FluxOR thallium flux, duplicate, confirmation (AID 2287;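 active = fluorescence ratio rising 3 SD or more over the vehicle control mean in both replicates, plus primary screen hit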;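 note: peak minus minimum thallium fluorescence divided by baseline after K/Tl stimulus; 0% = vehicle mean plus 3 SD and 100% = vehicle minus unstimulated blank difference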); conditions: CHO-KCNQ2 cells, FluxOR thallium flux fluorescence; at 10 µM; active compounds read high
[6] = biological target: Inward rectifier potassium channel 2 (Mus musculus) (UniProt P35561); test: PubChem AID 2345; conditions: HEK293 Kir2.1, FluxOR thallium flux fluorescence; at 10 µM; active compounds read high;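 note: 0% = vehicle mean plus 3 SD and 100% = vehicle minus no-stimulus blank window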
[7] = biological target: Potassium voltage-gated channel subfamily KQT member 2 (Rattus norvegicus) (UniProt O88943); test: W236L mutant KCNQ2 current enhancers – cell-based, rat KCNQ2 W236L, CHO, automated patch clamp, mechanism study for KCNQ2 potentiator project (AID 2558;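 active = current increase at least 3 SD of the untreated controls above them in both duplicate recordings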); conditions: at 25 µM
[8] = nonspecific flux increase, KCNQ1-free cells – parental CHO cells, counter-screen for KCNQ1 potentiator project (AID 493006;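 active = duplicate-averaged activation above buffer control mean plus 5 SD of those controls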;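 note: fluorescence ratio of max minus min over baseline after K+ and Tl+ depolarization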); conditions: parental CHO-K1 cells, FluxOR thallium flux, at 10 µM; active compounds read high
[9] = biological target: Potassium voltage-gated channel subfamily KQT member 1 (Homo sapiens) (UniProt P51787); test: enhancement of KCNQ1 channel thallium flux – FluxOR thallium flux, CHO cells, duplicates, confirmation (AID 493007;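 active = potentiation averaged over duplicate wells exceeding buffer-only control mean by more than 3 SD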;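 note: 0% = buffer-only wells and 100% = R-L3 activator control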); conditions: KCNQ1 cell line, FluxOR thallium flux fluorescence, at 10 µM; active compounds read high, % of reference activator effect, buffer zero
[10] = biological target: Potassium voltage-gated channel subfamily KQT member 2 (Rattus norvegicus) (UniProt O88943); test: KCNQ2 thallium flux enhancement – KCNQ2-CHO-K1 cells, selectivity assay for KCNQ1 potentiator project (AID 493009;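 active = mean duplicate potentiation above the buffer control mean plus 5 SD of buffer wells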;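 note: assay conditions were tuned for KCNQ1 rather than KCNQ2 modulators; signal is max minus min fluorescence divided by baseline after thallium stimulus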); conditions: FluxOR thallium flux fluorescence, at 10 µM; active compounds read high, scaled: buffer 0, activator control 100
[11] = biological target: Potassium voltage-gated channel subfamily KQT member 1 (Homo sapiens) (UniProt P51787); test: KCNQ1 activators by electrophysiology – IonWorks patch clamp, KCNQ1-CHO cells, orthogonal assay for KCNQ1 potentiator project, confirmation (AID 493184;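 active = current rise at least 3 SD above the untreated control mean in each of two repeat wells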;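 for current potentiation: percent change of the same well's current before compound addition so 0% = no change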); conditions: automated patch clamp current, at 10 µM; active compounds read high

SMILES	outcome [1]	FluxOR signal as % of negative control (100 = no effect) [2]	activity increase over 3SD of controls [3]	activation over 3SD threshold [4]	potentiation, less the hit threshold [5]	activity over 3SD threshold [6]	outcome [7]	activation [8]	potentiation [9]	potentiation [10]	current potentiation [11]	outcome [2]	outcome [11]	current increase over 3SD of negative controls (%), active compounds read high [7]
CCC1(C)Cc2c(sc3[nH]c(=S)n(Cc4ccccc4)c(=O)c23)CO1 (stereo not given)	inactive	527% (active)	-13%	-16.6%	66% (active)	10.5% (active)	inactive	294% (active)	190% (active)	388% (active)	15.1% (active)	–	–	–
O=C(NCc1ccc2c(c1)OCO2)C12CC3CC(CC(C3)C1)C2	inactive	–	-12%	-10.2%	73.5% (active)	-47%	inactive	–	–	–	–	inactive	–	–
Cc1ccc(/C=N/NC(=O)c2cc3ccccc3cc2O)o1	inactive	414% (active)	42.5% (active)	-6.4%	69% (active)	-20.1%	inactive	482% (active)	140% (active)	506% (active)	–	–	inactive	–
Oc1c(Cl)cc(Cl)cc1/C=N/c1ncn[nH]1	inactive	–	-13.3%	-9.2%	37.8% (active)	-28.1%	inactive	232% (active)	41.5% (active)	156% (active)	–	inactive	inactive	–
CSc1nnc(NC(=O)c2nc(S(=O)(=O)Cc3ccc(C)cc3)ncc2Cl)s1	inactive	–	-8.9%	-21.2%	67.6% (active)	-50.4%	–	–	–	–	–	inactive	–	23.1% (active)
CC(NC(=O)Nc1ccccc1)c1ccccc1 (stereo not given)	inactive	–	-4.7%	-0.5%	22.8% (active)	-35.8%	inactive	–	–	–	–	inactive	–	–
CCn1c(O)c(N=NC2=NC(=O)CS2)c2cc(C)ccc21	inactive	160% (active)	-1.5%	-22.6%	0.3% (active)	-27.4%	inactive	244% (active)	112% (active)	310% (active)	–	–	inactive	–
